Measurements from the supplement of paper PMC10127200.
Structures can show the parent of a compound that is named as a salt.

Legend:
Assay in all cases: Euclidean distance of Cell Painting phenotypic profile (signed KS, 77 features) to DMSO centroid (dimensionless distance); 5 or 10 uM (library dependent); higher = stronger phenotypic change vs DMSO (phenoactivity)
Conditions in all cases: 48 h
786-O = system: 786-O
Outline: (§1)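 Harmony extracted 77 features from 20X confocal images (9 fields/well) of stained cells, scoring each as a signed Kolmogorov-Smirnov statistic against same-plate vehicle wells. The cells, five cancer lines and a healthy fibroblast line, had received library compounds for 48 h at 10 or 5 uM depending on library, with 0.1% DMSO final. Phenoactivity is the Euclidean distance from each plate-position-corrected, correlation-weighted, top-dose replicate-averaged profile to the median vehicle profile.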

A549 = system: A549
Outline: as §1

DU145 = system: DU145
Outline: as §1

FB = system: FB
Outline: as §1

HEPG2 = system: HEPG2
Outline: as §1

OVCAR4 = system: OVCAR4
Outline: as §1

| Compound | Euclidean distance (786-O) | Euclidean distance (A549) | Euclidean distance (DU145) | Euclidean distance (FB) | Euclidean distance (HEPG2) | Euclidean distance (OVCAR4) |
| --- | --- | --- | --- | --- | --- | --- |
| CCN1CCN(C(=O)N[C@@H](C(=O)N[C@@H]2C(=O)N3C(C(=O)O)=C(CSc4nnnn4C)CS[C@H]23)c2ccc(O)cc2)C(=O)C1=O [Cefoperazone] | 1.77 | 0.776 | 0.917 | 1.45 | 0.854 | 1.24 |
| CN(C)CCC=C1c2ccccc2C(C)(C)c2ccccc21 [Melitracen hydrochloride] | 1.33 | 1.82 | 2.27 | 2.65 | 1.5 | 1.37 |
| CC1=NN(c2ccc(C)c(C)c2)C(=O)/C1=N\Nc1cccc(-c2cccc(C(=O)O)c2)c1O [Eltrombopag Olamine] | 1.58 | 1.04 | 1.13 | 2.4 | 1.69 | 1.49 |
| CC[C@@H]1C(=O)OC[C@@H]1Cc1cncn1C [Pilocarpine HCl] | 1.14 | 0.624 | 0.725 | 0.78 | 0.698 | 1.49 |
| COC(=O)Nc1nc2cc([S+]([O-])c3ccccc3)ccc2[nH]1 (configuration not stated) [Oxfendazole] | 1.09 | 0.692 | 1.08 | 0.801 | 1.42 | 1.12 |
| CCOC(=O)OC(C)OC1=C(C(=O)Nc2ccccn2)N(C)S(=O)(=O)c2ccccc21 (configuration not stated) [Ampiroxicam] | 1.26 | 1.35 | 0.928 | 0.606 | 0.41 | 1.47 |
| CCc1ccc(CCOc2ccc(CC3SC(=O)NC3=O)cc2)nc1 (configuration not stated) [Pioglitazone] | 0.465 | 0.586 | 0.944 | 0.666 | 0.336 | 0.891 |
| CCCOc1ccc(S(=O)(=O)NCCC2CCCN2C)cc1-c1nc2c(CCC)nn(C)c2c(=O)[nH]1 (configuration not stated) [Udenafil] | 1.13 | 1.12 | 1.49 | 1.77 | 1.61 | 1.41 |
| CN1C2CCCC1CC(NC(=O)c1nn(C)c3ccccc13)C2 (configuration not stated) [Granisetron] | 1.06 | 0.852 | 0.646 | 1.23 | 1 | 2.06 |
| O=c1cc(-c2cccc3c2Sc2ccccc2S3)oc(N2CCOCC2)c1 | 0.999 | 0.525 | 0.839 | 1.33 | 1.72 | 1.14 |
| S=C(NCc1ccc2c(c1)OCO2)N1CCN(c2ncnc3c2oc2ccccc23)CC1 [Amuvatinib (MP-470)] | 1.2 | 1.72 | 1.25 | 1.07 | 2.14 | 1.2 |
| Cc1nccn1CC1CCc2c(c3ccccc3n2C)C1=O (configuration not stated) [Ondansetron HCl] | 1.31 | 1.62 | 1.01 | 1.16 | 0.865 | 0.943 |
| CN1CCN(c2ccc(OC(F)(F)F)c(Nc3ncc4c(n3)-c3c(c(C(N)=O)nn3CCO)CC4)c2)CC1 | 2.75 | 4.08 | 3.85 | 3.73 | 2.82 | 3.67 |
| NCc1ccc(S(N)(=O)=O)cc1 [Mafenide Acetate] | 0.874 | 0.744 | 1.24 | 1.07 | 0.456 | 0.942 |
| CO/N=C(\C(=O)N[C@@H]1C(=O)N2C(C(=O)OC(C)OC(C)=O)=C(COC(N)=O)CS[C@H]12)c1ccco1 (some centres not stated) [Cefuroxime axetil] | 0.923 | 0.763 | 0.929 | 1.28 | 1.28 | 1.41 |
| CC(=O)N1CCN(c2ccc(OCC3COC(Cn4ccnc4)(c4ccc(Cl)cc4Cl)O3)cc2)CC1 (configuration not stated) [Ketoconazole] | 1.55 | 0.896 | 2.29 | 0.789 | 0.391 | 0.644 |
| Cc1ccc(C(=O)c2ccc(CC(=O)O)n2C)cc1 [Tolmetin] | 1.07 | 0.65 | 0.844 | 1.14 | 0.964 | 0.922 |
| COc1ccnc(C[S+]([O-])c2nc3cc(OC(F)F)ccc3[nH]2)c1OC (configuration not stated) [Pantoprazole] | 1.16 | 0.522 | 0.784 | 0.822 | 1.62 | 1.62 |
| CCN1CCN(c2cc3c(cc2F)c(=O)c(C(=O)O)cn3C2CC2)CC1 [Enrofloxacin] | 0.875 | 1.1 | 0.711 | 0.933 | 0.992 | 1.67 |
| COc1ccc(C2C(=O)c3ccccc3C2=O)cc1 [Anisindione] | 0.89 | 0.546 | 1.76 | 1.61 | 0.828 | 0.667 |
| CC[C@H](C)C(=O)O[C@H]1CCC=C2C=C[C@H](C)[C@H](CC[C@@H]3C[C@@H](O)CC(=O)O3)[C@H]21 [Mevastatin] | 2.6 | 1.88 | 0.707 | 3.12 | 1.43 | 1.64 |
| CN1CCN(CCCN2c3ccccc3Sc3ccc(C(F)(F)F)cc32)CC1 [Trifluoperazine 2HCl] | 2.52 | 2.25 | 1.58 | 2.19 | 3.04 | 1.8 |
| O=C(Nc1nc(-c2cc(Cl)cs2)c(N2CCN(C3CCCCC3)CC2)s1)c1cnc(N2CCC(C(=O)O)CC2)c(Cl)c1 [Avatrombopag] | 1.81 | 0.802 | 1.84 | 0.858 | 1.41 | 1.05 |
| O=C(NC[C@H]1CN(c2ccc(N3CCOCC3=O)cc2)C(=O)O1)c1ccc(Cl)s1 [Rivaroxaban] | 1.33 | 1.15 | 0.946 | 0.949 | 0.52 | 1.51 |

| Compound | Euclidean distance (786-O) | Euclidean distance (A549) | Euclidean distance (DU145) | Euclidean distance (FB) | Euclidean distance (HEPG2) | Euclidean distance (OVCAR4) |
| --- | --- | --- | --- | --- | --- | --- |
| COC1=CC(=O)C[C@@H](C)[C@]12Oc1c(Cl)c(OC)cc(OC)c1C2=O [Griseofulvin] | 0.605 | 0.678 | 0.803 | 1.48 | 0.745 | 0.81 |
| Cc1ccccc1C(OCCN(C)C)c1ccccc1 (configuration not stated) [Orphenadrine Citrate] | 1.08 | 0.794 | 1.23 | 0.881 | 2.08 | 1.07 |
| CNC(=O)c1cc(Oc2ccc(NC(=O)Nc3ccc(Cl)c(C(F)(F)F)c3)cc2)ccn1 [Sorafenib] | 2.08 | 2.51 | 1.74 | 1.78 | 2.93 | 2.28 |
| CC(C)OC(=O)OCOP(=O)(CO[C@H](C)Cn1cnc2c(N)ncnc21)OCOC(=O)OC(C)C [Tenofovir Disoproxil Fumarate] | 3.16 | 2.92 | 1.88 | 3.17 | 3.46 | 2.99 |
| COc1cccc(-c2cc(=O)c3ccccc3o2)c1N | 1.16 | 1.4 | 0.841 | 0.911 | 1.94 | 0.844 |
| Cc1nc(Nc2ncc(C(=O)Nc3c(C)cccc3Cl)s2)cc(N2CCN(CCO)CC2)n1 [Dasatinib hydrochloride] | 3.83 | 4.46 | 4.71 | 3.53 | 2.21 | 4.45 |
| C[C@@H]1[C@H](O)[C@@H](C)/C=C/C=C/C=C/C=C/C=C/C=C/C=C/[C@H](O[C@@H]2O[C@H](C)[C@@H](O)[C@H](N)[C@@H]2O)C[C@@H]2O[C@](O)(C[C@@H](O)C[C@@H](O)[C@H](O)CC[C@@H](O)C[C@@H](O)CC(=O)O[C@H]1C)C[C@H](O)[C@H]2C(=O)O [Amphotericin B] | 1.91 | 1.67 | 1.91 | 3.03 | 1.43 | 1.93 |
| COc1cccc(-c2c(C)n(Cc3c(F)cccc3C(F)(F)F)c(=O)n(C[C@H](NCCCC(=O)O)c3ccccc3)c2=O)c1F [Elagolix Sodium] | 0.686 | 1.22 | 1.02 | 0.826 | 0.728 | 1.23 |
| CC[N+](C)(C)c1cccc(O)c1 [Edrophonium chloride] | 0.852 | 0.865 | 0.738 | 0.728 | 0.598 | 0.943 |
| Cc1nnc(C(C)C)n1C1C[C@H]2CC[C@@H](C1)N2CC[C@H](NC(=O)C1CCC(F)(F)CC1)c1ccccc1 (stereo in doubt) [Maraviroc] | 1.35 | 0.711 | 1.04 | 1.1 | 0.487 | 1.71 |
| O=C(Nc1cccc(Cl)c1)Nc1ncc(CCNc2ncnc3ccsc23)s1 [SNS-314 Mesylate] | 1.07 | 1.84 | 0.974 | 1.73 | 0.589 | 1 |
| Cn1cc(-c2ccc3nnc(C(F)(F)c4ccc5ncccc5c4)n3n2)cn1 | 0.466 | 2.03 | 0.962 | 1.2 | 0.706 | 1.08 |
| COc1c(-c2ccc3cc(NS(C)(=O)=O)ccc3c2)cc(-n2ccc(=O)[nH]c2=O)cc1C(C)(C)C [Dasabuvir(ABT-333)] | 1.78 | 1.78 | 1.27 | 1.48 | 1.05 | 1.42 |
| COc1ccc2c(c1)c(CC(=O)O)c(C)n2C(=O)c1ccc(Cl)cc1 [Indomethacin] | 1.44 | 0.49 | 1.66 | 0.86 | 1.8 | 1.2 |
| CC(=O)[C@@]1(O)CC[C@H]2[C@@H]3C[C@H](C)C4=CC(=O)C=C[C@]4(C)[C@@]3(F)[C@@H](O)C[C@@]21C [Fluorometholone] | 0.819 | 2.59 | 1.54 | 1.73 | 1.04 | 1.8 |
| CCCCC1C(=O)N(c2ccccc2)N(c2ccccc2)C1=O [Phenylbutazone] | 0.905 | 0.759 | 1.5 | 1.25 | 0.482 | 1 |
| CS(=O)(=O)c1ccc(C(=O)Nc2ccc(Cl)c(-c3ccccn3)c2)c(Cl)c1 [Vismodegib (GDC-0449)] | 1.82 | 1.01 | 0.671 | 1 | 0.631 | 0.924 |
| CC1(C)OC(=O)NC1=O [5.5-Dimethyloxazolidine-2.4-dione] | 0.865 | 0.849 | 1.06 | 1.02 | 0.557 | 0.894 |
| CCC[C@H](NC(=O)/C(C#N)=C/c1cccc(Br)n1)c1ccccc1 [Degrasyn (WP1130)] | 5.15 | 4.08 | 4.95 | 2.59 | 1.66 | 4.93 |
| Cc1ccc(NC(=O)c2ccc(CN3CCN(C)CC3)cc2)cc1Nc1nccc(-c2cccnc2)n1 [Imatinib Mesylate (STI571)] | 1.63 | 2 | 1.67 | 2.28 | 1.61 | 1.55 |
| CC(C)CC(=O)Nc1cncc(-c2ccc3[nH]nc(-c4nc5cncc(-c6cccc(F)c6)c5[nH]4)c3c2)c1 | 5.07 | 2.79 | 4.73 | 4.58 | 4.73 | 3.42 |
| CNC[C@H](O)c1ccc(O)c(O)c1 [Epinephrine bitartrate] | 0.553 | 0.655 | 0.818 | 0.827 | 0.637 | 0.577 |
| COc1cc2c(cc1OC)[C@@H]1Cc3ccc(OC)c(OC)c3CN1CC2 [Rotundine] | 1.84 | 0.769 | 1.07 | 1.26 | 0.595 | 1.2 |
